In all, about 52,000 compounds went through this assay and about 4,300 (8.3%) were called active. Shown is part of a subset that was picked to be rich in actives. A number with no mark means an inactive call. Rule as the data show it: active = survival mostly below about 52% (no sharp cut-off); inactive = mostly above about 56%.
System: DeltatarO mutant
Assay: S. aureus survival, RN4220 and DeltatarO strains – OD600, teichoic acid synthesis inhibitors, primary screen (AID 463173)
Conditions: S. aureus RN4220 wild type/DeltatarO growth, OD600, 18 h, stronger effect = lower value, screened at 18.75 µg/mL (by protocol)

Structure (SMILES)	survival
COc1cc(CNc2ccc3[nH]c(=O)[nH]c3c2)cc(Br)c1OCc1ccc(F)cc1	99%
Cc1cc(C)n2nc(C(=O)N/N=C/c3ccncc3)nc2n1	76%
Cn1c(-c2ccc3c(c2)OCO3)cnc1NCc1cc(Cl)ccc1O	70%
COc1cc(NC(=O)c2cccc3c2C(=O)N(C2CCCCC2)C3)cc(OC)c1OC	53%
CCCCN(C)CCNC(=O)c1c2c(nc3ccccc13)C(=O)N(C1CCCCC1)C2	102%
COc1ccc(-c2nc3ccccc3n2Cc2ccc(Cl)cc2)cc1	6% (active)
COC(=O)c1sc2cccc(F)c2c1S(=O)(=O)Nc1ccc(C)cc1Cl	91%
COc1ccc(Cn2c(SCc3ccc(C(=O)NC4CCCC4)cc3)nc3cccnc32)cc1	69%
CCc1ccccc1Nc1ncnc2c1nc1n2CCCC1	94%
Cc1cc2oc(C(=O)Nc3cccc(-c4nc5ccccc5o4)c3)c(C)c2cc1Cl	80%
Cc1cc(C)n(-c2nc3ccccc3nc2N2CCN(c3cccc(C)c3C)CC2)n1	-6% (active)
CC1CCN(c2nc3c(S(=O)(=O)c4ccccc4)nnn3c3ccsc23)CC1	113%
Cc1ccc(N(CC(=O)NC(C)c2ccccc2)S(=O)(=O)c2c(C)noc2C)cc1 (stereo unspecified)	74%
COc1ccc(N2CCN(C(=O)CCc3c(C)nc4cc(-c5ccc(Cl)cc5)nn4c3C)CC2)cc1	116%
COc1cc(C(=O)Nc2cc(C)ccc2OCc2cc(=O)n3cc(C)sc3n2)cc(OC)c1OC	89%
Cc1ccccc1Cn1nnc2sc3c(c2c1=O)CCCC3	-1% (active)
CCOC(=O)c1c(C)[nH]c(C)c1S(=O)(=O)N(C)CC(=O)Nc1cccc(Cl)c1C	73%
Cc1ccc(C)c(Cn2c(=O)n(CCCC(=O)NCc3ccc4c(c3)OCO4)c(=O)c3sccc32)c1	74%
CCCSc1nc2sc3c(c2c(=O)n1-c1ccc(C)cc1)CCCC3	8% (active)
Cc1ccc(C(=O)N2c3ccc(C)cc3C(C)(c3ccccc3)CC2(C)C)cc1 (stereo unspecified)	4% (active)
CC(=O)N1CCc2c(sc3c2c(=O)n(-c2cccc(Cl)c2C)c(=O)n3Cc2ccccc2C)C1	61%
Brc1ccccc1-n1ncc2c1ncn1nc(Cc3ccccc3)nc21	74%
COc1cccc(-c2cc(C(F)(F)F)nc(NCCc3ccc(OC)c(OC)c3)n2)c1	4% (active)

Structure (SMILES)	survival
COC(=O)c1cc2oc(C)cc2n1Cc1ccc(C)cc1	69%
CCOc1ccc(-c2nc(Cn3ccn4nc(-c5ccc(OCC)c(Cl)c5)cc4c3=O)c(C)o2)cc1	96%
Cn1c(=O)c2c(-c3ccccc3Cl)n(-c3cc(Cl)ccc3O)cc2n(C)c1=O	53% (active)
Cc1ccc(-n2ncc(C(=O)NCCN3CCOCC3)c2C2CCN(C(=O)OC(C)(C)C)CC2)c(C)c1	37% (active)
COC(=O)c1ccccc1NC(=O)C1(c2cccs2)CCOCC1	83%
COc1cccc(-c2noc(-c3cc(C(C)C)[nH]n3)n2)c1OC	73%
O=C(Nc1cccc(C(F)(F)F)c1)c1cc(-c2ccc3c(c2)OCCO3)on1	116%
CCc1ccccc1NC(=O)CC1Sc2ccc(C(F)(F)F)cc2NC1=O (stereo unspecified)	82%
COCCNC(=O)c1ccc2c(c1)NC(=O)C(CS(=O)(=O)Cc1ccc(F)cc1Cl)N2 (stereo unspecified)	130%
CCOC(=O)c1sc2ccccc2c1S(=O)(=O)Nc1c(C)cccc1C	70%
Cc1sc(N)nc1-c1cccs1	96%
CCOc1ccc(CCNC(=O)Cn2ccc3cc(S(=O)(=O)N4CCCCCC4)ccc32)cc1	126%
COc1ccc(C2C=C(c3ccccc3)Nc3nc(NC(=O)/C=C/c4ccccc4Cl)nn32)cc1 (stereo unspecified)	96%
COCCn1c(SCC(=O)c2ccccc2)nc2cc(C(=O)NC3CCCC3)ccc2c1=O	87%
COc1ccc(C(=O)Nc2nc3c(s2)CCCC3)cc1Cl	53%
CCOC(=O)c1cc(-c2ccc(C)cc2)n(CC(=O)Nc2ccc(OC)c(Cl)c2)c1C	67%
Cc1ccc(C)c(-n2c3nc(=O)[nH]c(=O)c-3cc3c(C)nn(-c4ccccc4)c32)c1	92%
CCOc1ccc(C(=O)Nc2ccc(Cl)c(-c3nc4cc(C)cc(C)c4o3)c2)cc1	66%
Cc1nn(C(C)(C)C)c(OC(=O)c2cccc(F)c2)c1Sc1ccccc1	24% (active)
Cc1ccc(Nc2c(-c3ccccc3O)nc3cc(C)ccn23)cc1	78%
CCc1ccc(-n2nc(CO)c(C(=O)NCc3cccs3)n2)cc1	60%
Cc1cccc(CN2C(=O)c3ccccc3S(=O)(=O)c3ccc(C(=O)N4CCN(c5cc(C)ccc5C)CC4)cc32)c1	74%
CC(=O)c1cccc(Nc2cc(C)nc3nc(Cc4ccccc4)nn23)c1	62%
